The full list was thinned out, with hits kept by preference.
Dicer inh: human Dicer pre-microRNA cleavage inhibition. cat-ELCCA pre-miR-21 Dicer processing, chemiluminescence; hits give high values. AID 1347074. z-score at 25 µM. 47,000 tested, 6% active; in the data active means z-score above about 3, passing the limit was not always enough;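 further: higher signal means more uncleaved substrate so more Dicer inhibition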
Large screens that a line does not name were inactive.

NC1=NC(c2ccco2)n2c(nc3ccccc32)N1 (centres undefined)	none
COc1ccc(N2C(=O)C3ON(c4ccccc4)C(c4ccccc4O)C3(C)C2=O)cc1 (centres undefined)	Dicer inh 4
COc1ccc(C2CC(=O)C3=C(C2)Nc2ccccc2NC3c2ccccc2OC(C)C)cc1 (centres undefined)	none
CCOC(=O)c1c(NC(=O)CC)sc2c1CC(C)(C)OC2	none
COc1ccc(C2=NN3C(C2)c2cc(Cl)ccc2OC3c2ccncc2)cc1 (centres undefined)	Dicer inh 9.1
CSc1n[nH]c(-c2ccco2)c1C#N	none
O=S(=O)(CCSc1ncccn1)c1ccc(F)cc1	Dicer inh 3
COc1cc(N=C(N)N=C(N)N)cc(OC)c1OC	none
O=S(=O)(NCCc1ccccn1)c1cc(S(=O)(=O)c2ccccc2)cs1	none
Cn1ccnc1C(O)c1ccccc1 (centres undefined)	none
COCCCNC(=O)/C(C#N)=C/N(C)C	none
CCOc1nc2ccccc2nc1OCC	none
CCSc1nc2c(c(=O)n1C1CCOC(C)(C)C1)C1(CCCC1)Cc1ccccc1-2 (centres undefined)	none
Cc1ccc(Cn2c(NCc3ccco3)nc3c2c(=O)n(C)c(=O)n3C)cc1	none
c1ccc(-c2cc3nccc(-c4ccccc4)n3n2)cc1	none
COc1cccc(N2C(=O)C3ON(c4ccccc4)C(c4ccccc4O)C3C2=O)c1 (centres undefined)	Dicer inh 3.9
c1ccc(Nc2nc(-c3cccs3)cs2)cc1	none
O=C1CCCc2c1cc(C(=O)O)c(=O)n2-c1ccccc1	Dicer inh 3.7
CCNC(=O)N(Cc1ccc(Cl)cc1)Cc1cccnc1	none
CCOC(=O)C(NC(=O)Nc1ccccc1)(Nc1cccc(C)c1)C(F)(F)F (centres undefined)	none
O=C(NNC(=O)c1sccc1OCc1ncc(C(F)(F)F)cc1Cl)Nc1ccccc1	none
O=C(c1ccccc1Br)N(Cc1cccs1)C1CCS(=O)(=O)C1 (centres undefined)	Dicer inh 3.9
O=c1c(-c2ccccc2)coc2c(CN3CCCCC3)c(O)ccc12	none
CCc1ccc(CN2CCN(Cc3cccnc3)CC2)cc1	Dicer inh 3.1
O=C(Nc1nccs1)c1cc2ccccc2c(=O)s1	none
Cc1cccc(OCc2nn3c(-c4ccccc4)nnc3s2)c1	none
Cc1nc(N2CCCC2)ncc1S(=O)(=O)c1ccc(Cl)cc1	none
CCO/C=C1/SC(=S)N(c2cc(OC)cc(C(F)(F)F)c2)C1=O	none
Nc1c(C(=O)c2ccc(Oc3ccccc3)cc2)oc2ccccc12	Dicer inh 3.8
Cc1ccc(OC2=NS(=O)(=O)c3ccccc32)cc1	none
O=c1cc(-c2ccccc2)oc2ccc(-c3nn[nH]n3)cc12	none
CCOc1ccc(C2Nc3ccccc3-c3cc(C)nn32)cc1 (centres undefined)	Dicer inh 3.2
CCCc1c(NC(=O)Nc2ccc(F)cc2)cnn1-c1ccccc1	none
COc1ccc(/C(O)=C2\C(=O)C(=O)N(CCN(C)C)C2c2ccc(OC)cc2)cc1 (centres undefined)	none
CCCCC(=O)Nc1nc2ccccc2s1	none
O=S(=O)(Oc1ccccc1N1CCOCC1)c1ccc(-c2ccccn2)s1	none
Clc1ccc(C2Nc3ccccc3-c3nc4ccccc4n32)cc1 (centres undefined)	none
Cc1cc(=O)oc2cc(NS(=O)(=O)c3cccs3)ccc12	none
Clc1ccc(-c2noc(C3CCc4ccccc4O3)n2)cc1 (centres undefined)	none
Nc1ncnc2nc(SCCC(=O)O)[nH]c12	Dicer inh 3.8
COc1ccc(C2CC(=O)C3=C(C2)NC(C)=C(C(=O)OC(C)C)C3c2ccccn2)cc1 (centres undefined)	none
COc1ccc(O)c(C2=NN3C(C2)c2cc(Br)ccc2OC3c2ccsc2)c1 (centres undefined)	none
CN(C)c1ccc(C2N=C(N)Nc3nc4ccccc4n32)cc1 (centres undefined)	none
Brc1ccccc1CN1CCN(Cc2ccco2)CC1	none
Cc1nc(-n2cnc3cc(C)c(C)cc32)c2c3c(sc2n1)CCC3	none
COc1ccc(C2Nc3ccccc3NC3=C2C(=O)CC(c2ccccc2)C3)cc1O (centres undefined)	none
O=c1oc(-c2ccco2)nc2cc(Cl)ccc12	none
NCCCc1nc2cc3ccccc3cc2[nH]1	none
COc1ccc(CC2CCC(=O)CC2)cc1	none
Clc1cccc(NC2=NCCN=C(Nc3cccc(Cl)c3)SS2)c1	none
CCCSc1nnc2c(n1)OC(c1ccc([N+](=O)[O-])o1)Nc1ccccc1-2 (centres undefined)	none
COC(=O)c1sc(N2CCOCC2)c(C#N)c1N	none
O=C(O)c1cc(S(=O)(=O)N2CCOCC2)ccc1Cl	none
Cc1cc(Br)ccc1OCCCN1CCN(C)CC1	none
CCOC(=O)NC(=O)c1cn(Cc2ccco2)c(=O)[nH]c1=O	none
CCCC(=O)N(c1ccc2oc(=O)sc2c1)S(=O)(=O)c1ccc(F)cc1	none
CC(=O)Nc1nc(C)c(-c2csc(Nc3ccccn3)n2)s1	none
Clc1cccc(CSc2nnc3c(n2)[nH]c2ccccc23)c1	none
N/C(=N\C(=S)Nc1ccc(Cl)c(Cl)c1)c1ccccc1	Dicer inh 5.4
O=C(c1cn(CC(=O)N2CCCCC2)c2ccccc12)C1CC1	none
Cc1ccc(S(=O)(=O)Oc2ccc(-c3ccc(OS(=O)(=O)c4ccc(C)cc4)cc3)cc2)cc1	none
COc1ccc(-c2nc(-c3ccccn3)no2)cc1OC	none
CSc1n[nH]c(-c2ccccc2Cl)c1C#N	none
S=c1[nH]nc(Nc2ccc(Br)cc2Cl)s1	none
CCOC(=O)C(NC(=O)c1ccccc1Cl)(Nc1ccc(C)cn1)C(F)(F)F (centres undefined)	Dicer inh 3
COc1ccc(Nc2nc(-c3sc(C)nc3C)cs2)cc1	none
CC(C)Sc1nc(N2CCCC2)c2c(c1C#N)CC(C)(C)OC2	none
CCCCOC(=O)C1=C(C)NC2=C(C(=O)CCC2)C1c1cc(Br)c(O)c(OC)c1 (centres undefined)	none
CSc1nn2c(=O)c(Cc3ccccc3)nnc2s1	Dicer inh 3.2
COc1ccc(O)c(C2=NN3C(C2)c2ccccc2OC3c2ccc(OC)c(OC)c2)c1 (centres undefined)	Dicer inh 5.95
CCOc1ccc(S(=O)(=O)Nc2cccnc2)cc1C	none
CC(C)n1c(Oc2ccc(F)cc2)nc2c1c(=O)n(C)c(=O)n2C	none
COc1ccc(OC)c(C2N=C(N)Nc3nc4ccccc4n32)c1 (centres undefined)	none
Cc1cc(Br)ccc1NC(=O)C1Sc2nnc(C)n2NC1c1ccccc1 (centres undefined)	none
CCc1ccccc1NC(c1ccccn1)c1ccc2cccnc2c1O (centres undefined)	Dicer inh 8
CN(C)/C=N/S(=O)(=O)c1cc(C(F)(F)F)cc(C(F)(F)F)c1	none
O=C(Nc1ccc(Cl)cc1)c1cccc(C(=O)Nc2ccc(Cl)cc2)c1F	none
Cc1cc(C)cc(NC(=O)C2Sc3nnc(C)n3NC2c2ccc(Cl)cc2)c1 (centres undefined)	none
CCS(=O)(=O)N1CCN(Cc2cc(Br)ccc2O)CC1	Dicer inh 4.9
CNC(=O)c1ccccc1S(=O)c1ccc([N+](=O)[O-])cc1C(=O)O (centres undefined)	none
O=c1c2ccccc2nc(SCc2c(Cl)cccc2Cl)n1CC1CC1	none
CN(C)c1ccc(O)c2c1CC1CC3[C@@H](N(C)C)C(=O)C(C(N)=O)=C(O)[C@]3(O)C(=O)C1=C2O (some centres undefined)	Dicer inh 6.1
COc1ccccc1C1N=C(N)Nc2nc3ccccc3n21 (centres undefined)	Dicer inh 34
C#CCOc1ccc(C2CC(=O)Nc3n[nH]c(-c4ccccc4)c32)cc1OC (centres undefined)	none
COCCOc1nc2c(c(=O)n(C)c(=O)n2C)n1CCc1ccccc1	none
